Experimental data: article PMC5700166

Each sequence was assayed against T1, GST-Dm-Relish (Drosophila melanogaster, UniProt Q94527 99-473) (assay: protein-binding microarray (PBM); PBM: ~300 nM protein, 6 mM HEPES pH 7.8, 80 mM KCl, 0.5 mM EDTA, 0.5 mM EGTA, 6% glycerol, 35 ng/ul poly-dIdC, 1% milk, 1 h, room temperature; Ap Aiptasia and Nv Nematostella (sea anemones) / Co Capsaspora / Aq Amphimedon (sponge) / Dm Drosophila / Hu human; RHD is the Rel homology domain; high values mean tight binding). Conditions: dsDNA, one strand shown.
T1 sequence: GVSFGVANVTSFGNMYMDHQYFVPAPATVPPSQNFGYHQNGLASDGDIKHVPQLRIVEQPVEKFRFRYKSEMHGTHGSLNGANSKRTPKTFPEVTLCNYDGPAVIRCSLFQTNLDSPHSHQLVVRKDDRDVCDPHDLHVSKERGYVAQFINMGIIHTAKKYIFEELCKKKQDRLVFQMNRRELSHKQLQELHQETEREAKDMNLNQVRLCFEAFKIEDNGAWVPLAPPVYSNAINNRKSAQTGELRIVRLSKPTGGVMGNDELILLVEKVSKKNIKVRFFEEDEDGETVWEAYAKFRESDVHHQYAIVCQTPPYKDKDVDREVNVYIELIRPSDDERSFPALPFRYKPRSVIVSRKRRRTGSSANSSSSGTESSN
Sequence “CCGATTAACATCAAAATTCCACCTGATGTTAATCGGGTCTTGATTCGCTTGACGCTGCTG” has a binding signal of 1.96 z-score. “CCGATTAACATCACCCCCCCCCGTGATGTTAATCGGGTCTTGATTCGCTTGACGCTGCTG” was tested, and the binding signal was 6.11 z-score. In the case of “CCGATTAACATCAGCCCCCCCCATGATGTTAATCGGGTCTTGATTCGCTTGACGCTGCTG”, the binding signal was 4.42 z-score. Work on “CCGATTAACATCAGGGAACTCCATGATGTTAATCGGGTCTTGATTCGCTTGACGCTGCTG” yielded a binding signal of 6.21 z-score. For “CCGATTAACATCAGGGTTTTCCATGATGTTAATCGGGTCTTGATTCGCTTGACGCTGCTG”, the binding signal was 5.27 z-score. “CCGATTAACATCAGGGGCGGGAATGATGTTAATCGGGTCTTGATTCGCTTGACGCTGCTG” was tested, and the binding signal was 2.49 z-score. For “CCGATTAACATCAGGGGTTCCACTGATGTTAATCGGGTCTTGATTCGCTTGACGCTGCTG”, the binding signal was 5.79 z-score. “CCGATTAACATCAGGGAAGCCCATGATGTTAATCGGGTCTTGATTCGCTTGACGCTGCTG” showed a binding signal of 8.29 z-score. Work on “CCGATTAACATCAGGGACCTCCCTGATGTTAATCGGGTCTTGATTCGCTTGACGCTGCTG” yielded a binding signal of 6.16 z-score. With “CCGATTAACATCACATGTTCCCCTGATGTTAATCGGGTCTTGATTCGCTTGACGCTGCTG” the binding signal was 3.04 z-score. “CCGATTAACATCAAGCAACCCCCTGATGTTAATCGGGTCTTGATTCGCTTGACGCTGCTG” showed a binding signal of 5.19 z-score. For “CCGATTAACATCAAAAATTTACCTGATGTTAATCGGGTCTTGATTCGCTTGACGCTGCTG”, the binding signal was 4.45 z-score. “CCGATTAACATCAACAAAGTCCCTGATGTTAATCGGGTCTTGATTCGCTTGACGCTGCTG” was tested, and the binding signal was 5.26 z-score. “CCGATTAACATCAGGGGAAGGACTGATGTTAATCGGGTCTTGATTCGCTTGACGCTGCTG” was tested, and the binding signal was 8.23 z-score.
